Only some compounds are listed: those with a hit (about 17% of all), similar ones and a draw of the others.
HT1080 IDH1KD tx: toxicity to HT-1080 IDH1 knockdown cells (counter line). HT-1080 IDH1 knockdown viability, ATP luminescence, 48 h. actives 2% (n = 360,000). Potency, µM (highest dose often 46.1 µM), for the others: top-dose activity, negative = toxicity, most hits filed as cytotoxic;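 further: 0% = DMSO wells and -100% = cell-free medium wells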
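Using the IDH1-knockdown HT-1080 line run in the same batch and compound series as the NT line, viability after 48 h at 37 °C was determined by CellTiter-Glo luminescence and expressed as % activity.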
DT40 TDP1 CPT: growth inhibition of DT40 Tdp1-/-;hTDP1 cells with camptothecin (screen for TDP1 inhibitors); chicken DT40 Tdp1-/-;hTDP1 cells + 20 nM CPT, ATP luminescence, 48 h; Potency, µM (titrated, usually from 46.2 µM), for the others: top-dose activity change, negative = growth inhibition, hits mostly inhibitors; AID 686979; actives 12% (n = 420,000); further: on the % scale 0 is the no-effect control and ±100 the full control effect; nearly all actives have a fitted effect of over 55% in size
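Chicken DT40 Tdp1-/- cells complemented with human TDP1, 400 cells/well, exposed to compounds plus 20 nM camptothecin for at least 48 h at 37 C; viability read as ATP content by CellTiter-Glo luminescence.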
TGFb inhibitor: inhibitors of TGF-b signaling; actives 1.2% (n = 410,000); HepG2 CAGA-GFP TGF-b/SMAD3 reporter, GFP fluorescence, 18 h; TGF-beta stimulated, 500 pg/mL final; Potency, µM (highest dose often 46.1 µM), for inactives: at the highest dose activity, negative = inhibition, most hits filed as inhibitors; further: on the % scale 0 is the no-effect control and ±100 the full control effect; nearly all actives have a fitted effect of over 65% in size
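Per well, imaged GFP fluorescence of HEPG2 CAGA-GFP cells gives the signal; cells get compound, then TGF-beta (500 pg/mL final), 18 h at 37 degrees C; %Activity versus -TGF-beta and +DMSO controls.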
HT1080NT lethal: kills 2HG-producing HT-1080-NT fibrosarcoma cells; actives 1.6% (n = 360,000); Potency, µM (titrated, usually from 46.1 µM), inactives show at the highest dose activity, negative = less viability, most hits filed as cytotoxic; HT-1080-NT fibrosarcoma viability, CellTiter-Glo ATP luminescence, 48 h;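 further: NT is the 2HG producing partner of a matched IDH1 knockdown line; 0% = DMSO-treated cells and -100% = media-only wells without cells; nearly all actives have a fitted effect of over 55% in size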
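A 48-hour cytotoxicity screen used HT-1080-NT cells plated 2 hours before compound delivery. ATP-based CellTiter-Glo luminescence measured viability, normalized to DMSO and no-cell controls.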
TDP1 cell noCPT: qHTS for Inhibitors of human tyrosyl-DNA phosphodiesterase 1 (TDP1): qHTS in cells in absence of CPT; Potency, µM (titrated, usually from 46.2 µM), for the others: at the highest dose activity change, negative = growth inhibition, hits mostly inhibitors; DT40 Tdp1-/- hTDP1 cells, no CPT, ATP luminescence, 48 h; actives 15% (n = 420,000); AID 686978, 2013; further: on the % scale 0 is the no-effect control and ±100 the full control effect; nearly all actives have a fitted effect of over 55% in size
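Camptothecin absent (DMSO only). Human TDP1-complemented DT40 knockout cells, 400 cells/well, 37 °C for minimum 48 hr; ATP measured via CellTiter-Glo, 30 min dark incubation, luminescence.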
HepG2 viability: kills HepG2 cells in TGF-b inhibitor counter-screen; HepG2 CAGA-GFP viability, ATP luminescence, 18 h; actives 0.76% (n = 410,000); Potency, µM (top dose mostly 46.1 µM), without a hit: at the highest dose activity change, negative = cytotoxicity, most hits filed as cytotoxic
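CellTiter-Glo luminescence gave cytotoxicity after 18 hours at 37 degrees C. The cells were HepG2 CAGA-GFP in 1% FBS DMEM, stimulated with 500 pg/mL TGF-beta after compound addition. %Activity was normalised to no-cell wells (complete cell-killing) and DMSO (no toxicity), and curves were fitted and classified.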
Active calls of the source: *; ? = inconclusive; · = no result shown. The call rests on the fitted dose curve; in most records, active means well fitted curve in the direction sought with a large enough effect; inconclusive means small, poorly fitted or top-dose-only effect, or another doubt; inactive means no such curve, though single readings can be large; an effect the other way counts as inactive or inconclusive. Potency means the concentration at half of the fitted maximal effect.

SMILES | HT1080 IDH1KD tx | DT40 TDP1 CPT | TGFb inhibitor | HT1080NT lethal | TDP1 cell noCPT | HepG2 viability
CSC1=NC(C(Cl)(Cl)Cl)N=C(c2ccc(C)cc2)N1 (stereo unspecified) | 0.65µM* | 0.82µM* | ? | 0.37µM* | 0.58µM* | 9%
CCn1cc(C(=O)NCCCN(C)c2ccccc2)c(=O)c2cc(S(=O)(=O)N(C)C)ccc21 | 8% | 16µM* | 14% | 3% | ? | -3%
CCOC(=O)c1ccc(N2CCN(c3cc(Cl)ccc3C)CC2)c(NC(=O)Nc2cccc(OC)c2)c1 | · | 16µM* | 19% | · | 9.2µM* | 2%
O=c1c2ccccc2c(C=Nc2ccc(Cl)cn2)c(O)n1-c1cc(Cl)ccc1N1CCOCC1 | 8% | ? | 0% | 2% | 1.5µM* | 9%
CCOC(=O)N1CCN(Cc2nc(N)nc(Nc3ccc(OC)cc3)n2)CC1 | ? | -1% | -9% | 5% | -15% | -34%
O=C(CCC(=O)N1CCOc2ccc(Cl)cc21)NCCCN1CCC(Cc2ccccc2)CC1 | -25% | ? | ? | -26% | 18µM* | -48%
CC(C)OC(=O)N(C)C[C@H]1OCc2cnnn2CCCC(=O)N([C@H](C)CO)C[C@H]1C | 5% | -15% | 0% | 9% | 2% | -17%
COc1ccc(OC)c(CCNC(=O)c2c3c(nc4ccccc24)C(=O)N(C2CCCCC2)C3)c1 | · | ? | -19% | · | 18µM* | -27%
COc1ccc(/C=C2\SC(=S)N(CC(=O)NCCO)C2=O)cc1 | 13% | -24% | 1% | ? | -6% | 10%
COc1ccc(CCNC(=O)CC(=O)N/N=C\c2ccc(OCC(N)=O)cc2)cc1OC | 2% | 18% | -5% | -2% | -3% | 3%
COc1ccc(-c2nc(CN3CCN(c4cc(C)nc(C)c4)CC3)c(C)o2)c2ccccc12 | 15µM* | -104% | ? | 13µM* | ? | -92%
COc1ccc2cc(/C=N/NC(=O)CN(c3ccccc3C)S(=O)(=O)c3ccccc3)c(Cl)nc2c1 | 18% | 2.9µM* | 21% | 12% | 6.5µM* | 5%
COc1cc(C2CC(=O)Nc3c2c(=O)nc2c(C)cccn32)cc(OC)c1OC (stereo unspecified) | 5% | 5% | -3% | 11% | 4% | -23%
CCOC(=O)c1nncc(-c2ccccc2)n1 | 15% | 12% | -31% | 8% | 7% | 3%
CSc1nc(Cl)c(C#N)c(-c2ccc(C)cc2)n1 | 4% | 9.2µM* | 1% | 0% | ? | -4%
Cc1nc(N2CCN(Cc3ccc4c(c3)OCO4)CC2)c2cc(-c3ccccc3)sc2n1 | -2% | 18µM* | ? | 0% | 23µM* | -35%
O=C(NCCc1cccs1)c1ccc(CS(=O)Cc2ccc(Cl)cc2)o1 (stereo unspecified) | -3% | ? | 7% | -12% | 0% | -1%
CCn1cc2nc(SCc3cc(C)ccc3C)n(Cc3ccc(C)cc3)c(=O)c2n1 | · | 16µM* | -26% | · | -73% | -10%
CCn1c(SCC(=O)Nc2ccccc2OC)nc(O)cc1=O | 7% | 6% | 14% | 10% | -5% | -6%
CCn1c(SCc2nc3ccccc3c(=O)[nH]2)nc2ccccc21 | -17% | ? | 2% | -5% | 21µM* | -35%
CN1CCN(c2ccc(NC(=O)c3ccc(-c4ccc(Br)cc4)o3)cc2)CC1 | 23µM* | ? | ? | 15µM* | 29µM* | 22µM*
O=C(c1ccccc1)N1CCOC(O)(c2ccccc2)C1c1ccccc1 (stereo unspecified) | -17% | ? | 3% | 2% | -32% | 2%
CCCCNc1c(-c2cccc(SC(C)CC)c2)nc2ccc(Cl)cn12 (stereo unspecified) | -13% | 16µM* | ? | 0% | 15µM* | -20%
CC(=O)Oc1cccc(/C=c2\sc3nc(-c4ccco4)nn3c2=O)c1 | -2% | ? | ? | -1% | 16µM* | -11%
Cn1c(SCC(=O)Nc2cccnc2Cl)nnc1-c1ccco1 | 3% | -1% | -3% | 8% | -17% | -10%
SMILES | HT1080 IDH1KD tx | DT40 TDP1 CPT | TGFb inhibitor | HT1080NT lethal | TDP1 cell noCPT | HepG2 viability
COc1ccc(Cl)cc1NC(=O)Cn1c(=O)n(CCCC(=O)NCCc2ccc(OC)c(OC)c2)c(=O)c2ccccc21 | · | 15µM* | ? | · | 8.2µM* | -57%
CNc1ncncc1-c1ccccc1CN(C)C | · | 4% | · | · | -6% | ·
CCCCOC(=O)C[N+](C)(C)CCOC1CC2CCC1(C)C2(C)C (stereo unspecified) | -28% | 2.1µM* | -11% | ? | 1.8µM* | -20%
Cc1cccc(Nc2nc(-c3ccccn3)cs2)n1 | 0.35µM* | 5.2µM* | ? | 0.32µM* | 6.5µM* | -35%
CCCCSCc1nc2nc(Cl)c(Cl)nc2[nH]1 | ? | 16µM* | ? | ? | 18µM* | -27%
O=C(Nc1ccc2nc(SCC(=O)N3CCOCC3)sc2c1)c1ccc(Br)cc1 | · | ? | -14% | · | 2.3µM* | -11%
Cc1c(C(=O)NCc2ccc([N+](=O)[O-])cc2)sc(=O)n1Cc1ccc(-c2ccccc2)cc1 | -17% | ? | ? | -8% | ? | -5%
CCCCN(CCC(=O)O)c1ccc(/C=C/c2ccnc3ccccc23)cc1 | · | 5.6µM* | ? | · | 16µM* | 5.6µM*
COc1ccccc1NC(=O)c1sc(-c2ccc(Cl)cc2)cc1N | · | ? | -1% | · | 18µM* | -40%
O=C(CSc1oc(-c2ccccc2)nc1S(=O)(=O)c1ccc(Br)cc1)c1ccccc1 | · | ? | -22% | · | 10µM* | -2%
CCCCCCC(=O)NNC(=O)c1c(O)c2ccccc2n(CCC)c1=O | 12% | ? | 10% | 8% | ? | 2%
Cc1cc(Nc2cccc(F)c2)nc(-c2ccccc2O)n1 | ? | ? | ? | ? | ? | 11µM*
COC(=O)c1ccc(N2CCCCC2)c(NC(=O)c2ccco2)c1 | -1% | ? | 4% | -8% | 23µM* | -16%
CCCn1c2ccccc2c2nnc(SCCN3CCOCC3)nc21 | ? | ? | 15% | -4% | ? | -6%
CCCCn1c(N)c(N(CC(C)C)C(=O)c2ccc(-c3ccc(Cl)cc3)o2)c(=O)[nH]c1=O | 11% | ? | -17% | 6% | ? | 0%

Source: PubChem BioAssay (National Center for Advancing Translational Sciences (NCATS))
